Measurements from PubChem BioAssay AID1159580 (chemical genetic matrix, 2015).
“And” between values parts separate entries of the source, which are not always exact repeats. Identical values can stand only once. Out of some 5,500 compounds screened, about 2,000 (36%) were called active. Inconclusive results (about 18%) are left out. Rule as the data show it: active = normalized growth mostly below about 0.91 (no sharp cut-off); inconclusive = no clear call, values can overlap the other calls; inactive = mostly above about 0.92. Some of the results follow.

Assay: chemical genetic growth profiling, strain panel (AID 1159580);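 also: tested at 20 µM; growth read once vehicle control cultures reached saturation at 30 °C; 1 = growth at the plate median or of vehicle wells; lower values mean less growth of the strain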
Conditions: S. cerevisiae deletion strains, growth OD

Measured: normalized growth

COCCOC(=O)C1=C(C)NC(C)=C(C(=O)OC(C)C)C1c1cccc([N+](=O)[O-])c1 (stereo not given)
inactive: locus YAL013W, strain DEP1, stronger effect = lower value 1.01 | locus YAL021C, strain ccr4, stronger effect = lower value 1.04 | locus YAL026C, strain drs2, stronger effect = lower value 1.02 | locus YAL030W, strain snc1, stronger effect = lower value 1.02 | locus YAL040C, strain CLN3, stronger effect = lower value 1 | locus YBL061C, strain skt5, stronger effect = lower value 1.02 | locus YBR009C, strain hhf1, stronger effect = lower value 0.988 | locus YBR021W, strain FUR4, stronger effect = lower value 1.01 | locus YBR023C, strain chs3, stronger effect = lower value 1.02 | locus YBR171W, strain sec66, stronger effect = lower value 1.02 | locus YBR229C, strain ROT2, stronger effect = lower value 0.999 | locus YBR231C, strain swc5, stronger effect = lower value 0.996 | locus YBR279W, strain paf1, stronger effect = lower value 0.992 | locus YCL011C, strain gbp2, stronger effect = lower value 1.02 | locus YCL016C, strain dcc1, stronger effect = lower value 1.01 | locus YCL029C, strain bik1, stronger effect = lower value 1.02 | locus YCL061C, strain MRC1 (second series), stronger effect = lower value 1.01 | locus YCL069W, strain vba3, stronger effect = lower value 1.02 | locus YCR088W, strain abp1, stronger effect = lower value 1.01 | locus YDL005C, strain med2, stronger effect = lower value 1.01 | locus YDL035C, strain GPR1, stronger effect = lower value 1.01 | locus YDL040C, strain nat1, stronger effect = lower value 0.999 | locus YDL074C, strain BRE1, stronger effect = lower value 0.996 | locus YDL101C, strain DUN1, stronger effect = lower value 1.01 | locus YDL134C, strain PPH21, stronger effect = lower value 1.01 | locus YDL185W, strain tfp1, stronger effect = lower value 1.02 | locus YDL192W, strain arf1, stronger effect = lower value 1.02 | locus YDR001C, strain nth1, stronger effect = lower value 1.01 | locus YDR069C, strain doa4, stronger effect = lower value 0.982 | locus YDR101C, strain arx1, stronger effect = lower value 1.01 | locus YDR137W, strain rgp1, stronger effect = lower value 0.925 | locus YDR150W, strain NUM1, stronger effect = lower value 1.01 and 0.999 | locus YDR159W, strain sac3, stronger effect = lower value 0.967 | locus YDR162C, strain NBP2, stronger effect = lower value 0.992 | locus YDR195W, strain ref2 1.01 | locus YDR297W, strain sur2, stronger effect = lower value 1.01 | locus YDR318W, strain mcm21, stronger effect = lower value 1.01 | locus YDR334W, strain swr1, stronger effect = lower value 1 | locus YDR335W, strain msn5, stronger effect = lower value 1.01 | locus YDR363W, strain ESC2, stronger effect = lower value 1.01 | locus YDR388W, stronger effect = lower value 1.01 | locus YDR392W, strain spt3, stronger effect = lower value 0.977 | locus YDR502C, strain sam2, stronger effect = lower value 1 | locus YEL003W, strain gim4, stronger effect = lower value 1.01 | locus YEL037C, strain rad23, stronger effect = lower value 1.01 | locus YEL061C, strain CIN8 (second series), stronger effect = lower value 1 | locus YEL061C, strain CIN8, stronger effect = lower value 1 | locus YER002W, strain NOP16, stronger effect = lower value 0.993 | locus YER015W, strain faa2, stronger effect = lower value 1.01 | locus YER016W, strain bim1, stronger effect = lower value 0.989 | locus YER110C, stronger effect = lower value 1.02 | locus YER111C, strain swi4, stronger effect = lower value 1.02 | locus YER155C, strain BEM2 (second series), stronger effect = lower value 1.03 | locus YER155C, strain BEM2, stronger effect = lower value 1.02 | locus YER167W, strain BCK2, stronger effect = lower value 1.01 | locus YFR010W, strain ubp6, stronger effect = lower value 1.01 | locus YGL078C, strain dbp3, stronger effect = lower value 1.01 | locus YGL086W, strain mad1, stronger effect = lower value 0.992 | locus YGL167C, strain pmr1, stronger effect = lower value 1 | locus YGL173C, strain kem1, stronger effect = lower value 1.01 | locus YGL227W, strain vid30, stronger effect = lower value 1.03 | locus YGL240W, strain doc1, stronger effect = lower value 0.984 | locus YGL248W, strain PDE1, stronger effect = lower value 1 | locus YGL253W, strain hxk2, stronger effect = lower value 1.01 | locus YGR078C, strain PAC10, stronger effect = lower value 1 and 0.918 | locus YGR135W, strain pre9, stronger effect = lower value 0.997 | locus YGR229C, strain SMI1, stronger effect = lower value 1 | locus YGR252W, strain gcn5, stronger effect = lower value 0.961 | locus YHR013C, strain ard1, stronger effect = lower value 1.02 | locus YHR027C, strain rpn1, stronger effect = lower value 1.01 | locus YHR030C, strain SLT2, stronger effect = lower value 1.01 and 0.955 | locus YHR079C, strain IRE1 (second series), stronger effect = lower value 1 | locus YHR079C, strain IRE1, stronger effect = lower value 0.95 | locus YHR094C, strain hxt1, stronger effect = lower value 1.01 | locus YHR129C, strain ARP1, stronger effect = lower value 0.999 | locus YHR142W, strain chs7, stronger effect = lower value 1.04 | locus YHR200W, strain rpn10, stronger effect = lower value 1.02 | locus YIL066C, strain RNR3, stronger effect = lower value 1.01 | locus YIL073C, strain SPO22, stronger effect = lower value 1.04 | locus YIL125W, strain kgd1, stronger effect = lower value 1.01 | locus YIR030C, strain dcg1, stronger effect = lower value 1.01 | locus YJL092W, strain hpr5, stronger effect = lower value 1.02 | locus YJL095W, strain BCK1 (second series), stronger effect = lower value 1.02 | locus YJL095W, strain BCK1, stronger effect = lower value 1 and 0.972 | locus YJL115W, strain asf1, stronger effect = lower value 1.02 | locus YJL129C, strain trk1, stronger effect = lower value 0.987 | locus YJL134W, strain LCB3, stronger effect = lower value 1.01 | locus YJL154C, strain vps35, stronger effect = lower value 1 | locus YJL164C, strain tpk1, stronger effect = lower value 1.02 | locus YJL166W, strain qcr8, stronger effect = lower value 1.02 | locus YJL168C, strain set2, stronger effect = lower value 1.01 | locus YJL187C, strain SWE1 (second series), stronger effect = lower value 1 | locus YJL187C, strain SWE1, stronger effect = lower value 1.01 | locus YJR043C, strain POL32, stronger effect = lower value 0.999 | locus YJR066W, strain TOR1, stronger effect = lower value 0.946
